The results in this text go back to ChEMBL document CHEMBL1961873, “Compounds: GSK PKIS; Assays: Nanosyn kinase panel” (2012).

The structures appear in SMILES notation.

Assay [1] deals with T1, Aurora kinase A (Homo sapiens) (UniProt O14965).
T1 sequence (whole entry): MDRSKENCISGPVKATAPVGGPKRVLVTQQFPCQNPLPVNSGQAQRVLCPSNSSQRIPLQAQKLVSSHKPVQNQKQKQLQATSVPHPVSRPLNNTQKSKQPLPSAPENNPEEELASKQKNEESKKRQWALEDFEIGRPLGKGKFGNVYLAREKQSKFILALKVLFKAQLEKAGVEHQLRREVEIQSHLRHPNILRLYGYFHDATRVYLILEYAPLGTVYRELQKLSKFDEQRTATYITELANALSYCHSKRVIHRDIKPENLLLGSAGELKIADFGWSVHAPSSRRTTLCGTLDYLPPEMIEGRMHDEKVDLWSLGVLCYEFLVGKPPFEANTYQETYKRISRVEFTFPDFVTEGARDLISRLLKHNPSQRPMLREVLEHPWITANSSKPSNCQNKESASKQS
Particulars: at 1 µM.

Assay [2] addresses Aurora kinase B (Homo sapiens) (UniProt Q96GD4). Particulars: at 0.1 µM.
Assay [3] shares this target. Particulars: at 1 µM.
The target in assay [4] is T2, Aurora kinase C (Homo sapiens) (UniProt Q9UQB9).
T2 sequence (whole entry): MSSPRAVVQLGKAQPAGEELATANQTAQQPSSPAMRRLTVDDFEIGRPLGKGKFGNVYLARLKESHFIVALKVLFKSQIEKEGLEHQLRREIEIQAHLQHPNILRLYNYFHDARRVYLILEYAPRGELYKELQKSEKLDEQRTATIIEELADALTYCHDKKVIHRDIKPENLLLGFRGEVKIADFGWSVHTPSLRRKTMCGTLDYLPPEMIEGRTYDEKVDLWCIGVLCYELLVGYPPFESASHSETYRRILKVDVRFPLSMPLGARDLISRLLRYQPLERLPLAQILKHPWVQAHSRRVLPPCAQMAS
Conditions: at 0.1 µM.

In assay [5] the target is T2, Aurora kinase C (Homo sapiens). Conditions: at 1 µM.
Assay [6] concerns the target Serine/threonine-protein kinase 10 (Homo sapiens) (UniProt O94804). Conditions: at 0.1 µM.
Assay [7] shares this target. Particulars: at 1 µM.
Assay [8] addresses T3, Mitogen-activated protein kinase kinase kinase kinase 2 (Homo sapiens) (UniProt Q12851).
T3 sequence (whole entry): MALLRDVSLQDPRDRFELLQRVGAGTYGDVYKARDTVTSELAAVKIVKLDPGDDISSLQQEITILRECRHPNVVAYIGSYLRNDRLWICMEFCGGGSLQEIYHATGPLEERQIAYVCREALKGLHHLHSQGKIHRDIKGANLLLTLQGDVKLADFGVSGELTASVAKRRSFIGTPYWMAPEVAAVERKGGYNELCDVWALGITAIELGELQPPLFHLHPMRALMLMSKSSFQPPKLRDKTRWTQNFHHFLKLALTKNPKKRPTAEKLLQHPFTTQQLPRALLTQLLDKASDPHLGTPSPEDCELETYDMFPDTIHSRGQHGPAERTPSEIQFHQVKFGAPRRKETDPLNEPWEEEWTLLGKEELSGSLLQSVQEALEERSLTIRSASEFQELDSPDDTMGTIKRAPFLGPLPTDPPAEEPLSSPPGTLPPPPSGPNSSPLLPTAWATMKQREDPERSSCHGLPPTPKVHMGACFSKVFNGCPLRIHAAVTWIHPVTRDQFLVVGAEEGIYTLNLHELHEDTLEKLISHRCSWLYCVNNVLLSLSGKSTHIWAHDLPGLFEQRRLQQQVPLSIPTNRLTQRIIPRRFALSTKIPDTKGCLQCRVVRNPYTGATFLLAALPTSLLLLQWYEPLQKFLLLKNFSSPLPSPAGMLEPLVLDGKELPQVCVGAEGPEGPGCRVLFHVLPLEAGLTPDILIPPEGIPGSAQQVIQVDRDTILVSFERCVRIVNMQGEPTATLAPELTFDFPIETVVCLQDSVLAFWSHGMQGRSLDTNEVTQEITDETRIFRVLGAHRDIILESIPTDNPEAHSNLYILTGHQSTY
Conditions: at 0.1 µM.

The target in assay [9] is T3, Mitogen-activated protein kinase kinase kinase kinase 2 (Homo sapiens). Particulars: at 1 µM.
The target in assay [10] is Mitogen-activated protein kinase kinase kinase kinase 4 (Homo sapiens) (UniProt O95819). Conditions: at 0.1 µM.
Assay [11] shares this target. Particulars: at 1 µM.
Assay [12] has as its target Dual specificity mitogen-activated protein kinase kinase 1 (Homo sapiens) (UniProt Q02750). Particulars: at 0.1 µM.
The target is the same in assay [13]. Particulars: at 1 µM.
The target of assay [14] is Misshapen-like kinase 1 (Homo sapiens) (UniProt Q8N4C8). Particulars: at 0.1 µM.
The target is the same in assay [15]. Particulars: at 1 µM.
Assay [16] has as its target T4, Serine/threonine-protein kinase 4 (Homo sapiens) (UniProt Q13043).
T4 sequence (whole entry): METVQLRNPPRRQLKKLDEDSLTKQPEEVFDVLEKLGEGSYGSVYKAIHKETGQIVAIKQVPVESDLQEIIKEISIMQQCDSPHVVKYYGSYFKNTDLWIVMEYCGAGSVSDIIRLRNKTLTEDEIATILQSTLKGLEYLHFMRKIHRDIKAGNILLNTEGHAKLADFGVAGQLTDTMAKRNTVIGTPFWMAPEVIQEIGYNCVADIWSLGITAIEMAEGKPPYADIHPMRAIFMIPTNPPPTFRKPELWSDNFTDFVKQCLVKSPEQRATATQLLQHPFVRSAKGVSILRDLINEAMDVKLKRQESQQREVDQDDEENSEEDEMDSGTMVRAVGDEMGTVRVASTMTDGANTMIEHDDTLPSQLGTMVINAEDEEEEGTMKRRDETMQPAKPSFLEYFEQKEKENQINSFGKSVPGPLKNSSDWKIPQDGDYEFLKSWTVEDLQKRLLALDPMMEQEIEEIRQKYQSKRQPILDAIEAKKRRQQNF
Conditions: at 0.1 µM.

For assay [17], the target named is T4, Serine/threonine-protein kinase 4 (Homo sapiens). Conditions: at 1 µM.
Assay [18] concerns the target T5, Serine/threonine-protein kinase 3 (Homo sapiens) (UniProt Q13188).
T5 sequence (whole entry): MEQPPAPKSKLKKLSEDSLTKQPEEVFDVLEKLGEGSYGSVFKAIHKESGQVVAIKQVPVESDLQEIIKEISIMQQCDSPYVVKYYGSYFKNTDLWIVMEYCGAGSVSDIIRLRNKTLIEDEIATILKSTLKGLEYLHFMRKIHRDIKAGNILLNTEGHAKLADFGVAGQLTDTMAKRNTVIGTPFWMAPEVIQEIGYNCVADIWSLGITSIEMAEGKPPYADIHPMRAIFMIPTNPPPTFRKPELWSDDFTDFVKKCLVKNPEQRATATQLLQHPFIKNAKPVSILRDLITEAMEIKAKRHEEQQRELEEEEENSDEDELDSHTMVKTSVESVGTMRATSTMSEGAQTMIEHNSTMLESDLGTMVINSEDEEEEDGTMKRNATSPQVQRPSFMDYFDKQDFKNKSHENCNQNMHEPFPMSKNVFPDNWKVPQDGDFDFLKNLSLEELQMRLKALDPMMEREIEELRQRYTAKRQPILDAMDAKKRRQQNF
Conditions: at 0.1 µM.

The target in assay [19] is T5, Serine/threonine-protein kinase 3 (Homo sapiens). Particulars: at 1 µM.
The target of assay [20] is Serine/threonine-protein kinase 26 (Homo sapiens) (UniProt Q9P289). Particulars: at 0.1 µM.
Chain of Serine/threonine-protein kinase 26 (Homo sapiens) (Q9P289 2-416 limits assumed): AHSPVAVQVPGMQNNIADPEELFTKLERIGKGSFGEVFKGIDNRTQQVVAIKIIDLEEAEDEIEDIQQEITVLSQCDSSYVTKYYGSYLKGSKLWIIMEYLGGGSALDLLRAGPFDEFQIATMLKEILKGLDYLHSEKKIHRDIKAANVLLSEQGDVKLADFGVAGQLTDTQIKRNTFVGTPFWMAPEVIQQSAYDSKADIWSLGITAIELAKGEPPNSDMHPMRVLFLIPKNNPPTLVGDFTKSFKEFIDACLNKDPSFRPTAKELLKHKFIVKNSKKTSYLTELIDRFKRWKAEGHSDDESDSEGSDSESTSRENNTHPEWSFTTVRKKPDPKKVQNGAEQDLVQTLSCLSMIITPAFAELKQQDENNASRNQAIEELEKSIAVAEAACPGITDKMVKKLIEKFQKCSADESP

Chain of Serine/threonine-protein kinase 10 (Homo sapiens) (O94804 whole entry, looked up): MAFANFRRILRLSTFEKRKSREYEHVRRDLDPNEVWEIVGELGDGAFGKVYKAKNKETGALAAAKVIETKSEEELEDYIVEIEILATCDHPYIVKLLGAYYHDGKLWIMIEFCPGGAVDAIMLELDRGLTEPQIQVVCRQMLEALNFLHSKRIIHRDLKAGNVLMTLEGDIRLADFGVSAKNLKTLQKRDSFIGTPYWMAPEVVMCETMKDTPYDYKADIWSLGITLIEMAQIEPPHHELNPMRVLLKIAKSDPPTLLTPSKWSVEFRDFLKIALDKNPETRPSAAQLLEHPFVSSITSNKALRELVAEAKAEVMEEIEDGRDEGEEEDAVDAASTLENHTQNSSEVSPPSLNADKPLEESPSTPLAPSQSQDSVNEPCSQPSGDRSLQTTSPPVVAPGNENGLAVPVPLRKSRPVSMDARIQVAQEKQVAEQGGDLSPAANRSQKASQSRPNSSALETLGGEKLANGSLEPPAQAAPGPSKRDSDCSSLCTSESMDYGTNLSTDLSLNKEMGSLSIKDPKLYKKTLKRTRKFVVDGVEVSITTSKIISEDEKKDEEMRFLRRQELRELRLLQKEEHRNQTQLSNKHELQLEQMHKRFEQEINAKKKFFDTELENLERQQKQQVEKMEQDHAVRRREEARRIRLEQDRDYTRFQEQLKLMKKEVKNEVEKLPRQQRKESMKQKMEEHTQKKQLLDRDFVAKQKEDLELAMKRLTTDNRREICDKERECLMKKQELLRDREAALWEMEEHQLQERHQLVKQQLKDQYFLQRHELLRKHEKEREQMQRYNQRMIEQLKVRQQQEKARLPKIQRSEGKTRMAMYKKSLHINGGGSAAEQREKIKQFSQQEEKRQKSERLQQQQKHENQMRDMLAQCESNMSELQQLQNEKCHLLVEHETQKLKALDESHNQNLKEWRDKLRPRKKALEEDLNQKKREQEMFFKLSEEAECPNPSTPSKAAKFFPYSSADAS
Chain of Mitogen-activated protein kinase kinase kinase kinase 4 (Homo sapiens) (O95819 2-1239 limits assumed): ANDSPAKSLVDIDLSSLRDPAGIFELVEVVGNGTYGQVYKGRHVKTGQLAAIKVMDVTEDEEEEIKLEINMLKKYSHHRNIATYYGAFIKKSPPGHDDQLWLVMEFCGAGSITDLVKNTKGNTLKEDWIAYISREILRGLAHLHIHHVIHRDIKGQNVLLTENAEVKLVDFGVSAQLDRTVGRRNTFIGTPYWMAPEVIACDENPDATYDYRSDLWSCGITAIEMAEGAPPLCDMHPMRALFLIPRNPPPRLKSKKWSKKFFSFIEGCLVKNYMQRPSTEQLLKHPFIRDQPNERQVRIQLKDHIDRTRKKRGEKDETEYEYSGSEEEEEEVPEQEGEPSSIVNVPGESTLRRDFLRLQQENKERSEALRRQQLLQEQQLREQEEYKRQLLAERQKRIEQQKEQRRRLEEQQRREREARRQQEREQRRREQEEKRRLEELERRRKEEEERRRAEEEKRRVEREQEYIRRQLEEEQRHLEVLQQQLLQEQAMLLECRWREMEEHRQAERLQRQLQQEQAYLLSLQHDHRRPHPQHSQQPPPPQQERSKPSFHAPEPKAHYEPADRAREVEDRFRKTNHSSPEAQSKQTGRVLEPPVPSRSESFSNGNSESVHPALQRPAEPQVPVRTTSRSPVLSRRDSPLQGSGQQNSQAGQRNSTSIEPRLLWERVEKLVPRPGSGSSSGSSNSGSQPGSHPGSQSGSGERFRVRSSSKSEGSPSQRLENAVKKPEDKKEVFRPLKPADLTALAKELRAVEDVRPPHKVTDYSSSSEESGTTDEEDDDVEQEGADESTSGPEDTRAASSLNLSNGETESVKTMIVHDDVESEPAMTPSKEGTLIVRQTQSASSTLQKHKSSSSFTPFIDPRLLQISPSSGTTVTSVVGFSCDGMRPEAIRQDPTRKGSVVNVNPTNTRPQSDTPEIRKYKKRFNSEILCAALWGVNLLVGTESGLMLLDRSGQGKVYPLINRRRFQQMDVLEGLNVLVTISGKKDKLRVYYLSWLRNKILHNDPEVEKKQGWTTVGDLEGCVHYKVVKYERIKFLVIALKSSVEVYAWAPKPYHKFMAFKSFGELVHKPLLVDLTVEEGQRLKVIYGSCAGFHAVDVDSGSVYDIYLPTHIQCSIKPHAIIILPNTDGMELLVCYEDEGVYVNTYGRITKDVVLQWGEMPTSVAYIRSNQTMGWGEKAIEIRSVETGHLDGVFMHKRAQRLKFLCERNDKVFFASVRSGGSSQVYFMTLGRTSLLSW
Chain of Aurora kinase B (Homo sapiens) (Q96GD4 whole entry): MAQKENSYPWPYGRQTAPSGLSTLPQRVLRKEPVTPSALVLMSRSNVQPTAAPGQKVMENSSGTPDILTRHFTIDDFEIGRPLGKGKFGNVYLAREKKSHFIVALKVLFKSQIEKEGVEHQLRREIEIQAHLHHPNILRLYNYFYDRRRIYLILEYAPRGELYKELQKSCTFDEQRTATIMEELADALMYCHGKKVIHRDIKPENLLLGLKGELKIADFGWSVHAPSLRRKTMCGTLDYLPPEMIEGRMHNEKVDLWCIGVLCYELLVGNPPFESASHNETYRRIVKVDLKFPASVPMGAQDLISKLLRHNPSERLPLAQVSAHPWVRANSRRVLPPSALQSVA
Chain of Misshapen-like kinase 1 (Homo sapiens) (Q8N4C8 whole entry, looked up): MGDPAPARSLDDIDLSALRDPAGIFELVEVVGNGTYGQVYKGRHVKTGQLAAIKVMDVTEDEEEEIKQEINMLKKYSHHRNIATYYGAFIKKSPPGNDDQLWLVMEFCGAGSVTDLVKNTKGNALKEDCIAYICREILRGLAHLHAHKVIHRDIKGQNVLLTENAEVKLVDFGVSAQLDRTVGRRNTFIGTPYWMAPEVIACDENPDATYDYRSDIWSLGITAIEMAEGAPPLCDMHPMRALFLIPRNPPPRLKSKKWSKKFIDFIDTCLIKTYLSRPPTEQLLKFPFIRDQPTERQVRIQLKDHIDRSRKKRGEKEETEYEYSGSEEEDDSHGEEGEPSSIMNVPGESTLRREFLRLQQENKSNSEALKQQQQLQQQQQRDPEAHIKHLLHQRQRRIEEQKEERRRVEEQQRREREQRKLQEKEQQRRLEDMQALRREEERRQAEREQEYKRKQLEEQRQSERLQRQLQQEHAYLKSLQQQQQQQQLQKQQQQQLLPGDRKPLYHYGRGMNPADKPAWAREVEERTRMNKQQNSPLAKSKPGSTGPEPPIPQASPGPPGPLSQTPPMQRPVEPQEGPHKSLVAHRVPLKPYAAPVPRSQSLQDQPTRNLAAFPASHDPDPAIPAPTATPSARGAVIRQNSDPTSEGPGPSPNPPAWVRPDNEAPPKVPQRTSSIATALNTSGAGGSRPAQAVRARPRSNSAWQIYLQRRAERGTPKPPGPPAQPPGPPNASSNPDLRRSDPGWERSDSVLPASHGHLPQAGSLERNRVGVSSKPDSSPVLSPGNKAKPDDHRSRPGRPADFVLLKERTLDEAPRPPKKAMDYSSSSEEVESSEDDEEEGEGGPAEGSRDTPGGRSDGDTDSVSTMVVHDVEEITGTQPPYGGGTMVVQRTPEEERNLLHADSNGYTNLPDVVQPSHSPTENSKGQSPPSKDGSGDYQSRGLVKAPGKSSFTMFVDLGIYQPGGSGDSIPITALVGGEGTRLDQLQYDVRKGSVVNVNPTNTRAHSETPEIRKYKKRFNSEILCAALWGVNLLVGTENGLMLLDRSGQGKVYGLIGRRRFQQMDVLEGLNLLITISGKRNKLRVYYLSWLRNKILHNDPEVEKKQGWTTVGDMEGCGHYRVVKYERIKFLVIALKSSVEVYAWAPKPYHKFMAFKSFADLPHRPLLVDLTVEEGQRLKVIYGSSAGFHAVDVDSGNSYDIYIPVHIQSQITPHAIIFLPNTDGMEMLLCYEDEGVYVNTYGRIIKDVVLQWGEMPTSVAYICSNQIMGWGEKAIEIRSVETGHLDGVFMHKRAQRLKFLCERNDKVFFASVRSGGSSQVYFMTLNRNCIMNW
Chain of Dual specificity mitogen-activated protein kinase kinase 1 (Homo sapiens) (Q02750 whole entry): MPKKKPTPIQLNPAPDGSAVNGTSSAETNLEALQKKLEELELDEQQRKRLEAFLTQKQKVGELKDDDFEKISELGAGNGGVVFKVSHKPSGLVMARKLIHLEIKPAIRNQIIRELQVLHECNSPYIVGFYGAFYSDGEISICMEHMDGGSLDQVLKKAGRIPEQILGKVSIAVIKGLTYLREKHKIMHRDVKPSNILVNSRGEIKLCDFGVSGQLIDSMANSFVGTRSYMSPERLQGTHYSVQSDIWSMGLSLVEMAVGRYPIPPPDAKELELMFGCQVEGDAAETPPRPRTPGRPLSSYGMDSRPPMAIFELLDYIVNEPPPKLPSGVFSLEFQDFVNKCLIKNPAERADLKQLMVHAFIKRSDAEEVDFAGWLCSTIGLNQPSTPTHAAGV

In general, inhibition refers to the relative decrease from the control value, in per cent. Turning to `CS(=O)(=O)CCNCc1ccc(-c2ccc3ncnc(Nc4ccc(OCc5cccc(C(F)(F)F)c5)cc4)c3c2)o1`, the inhibition in assay [1] is 4.78%; in [2] it was 5.65%; in [3], 4.87%; in assay [4] it was 1.93%; in assay [5], 4.53%; in assay [6], 9.88%. For the same compound, the inhibition was 11.7% in assay [7]; -0.93% in [8]; 2.32% in assay [9]; 2.66% in [10]; 6.36% in [11]; 3.29% in [12]. For the same compound, the inhibition was 5.38% in [13]; 5.26% in assay [14]; 3.68% in [15]; 3.43% in assay [16]; 5.83% in assay [17]; 4.6% in assay [18]. The inhibition in assay [19] is 5.04%; in [20], -1.93%.
For `CC(C)c1ccc(-c2cc(-c3c[nH]nc3-c3ccccn3)ccn2)cc1`, the inhibition in assay [1] was 3.72%; in assay [2], 0.9%; in assay [3], 5.53%; in [4], 1.22%; in [5], -0.07%; in assay [6] it was 0.88%. Further, the inhibition worked out at 0.62% in assay [7]; 1.5% in assay [8]; 3.27% in assay [9]; 10.9% in assay [10]; 53.8% in [11]; 0.36% in [12]. For the same compound, the inhibition in [13] was 2.47%; in [14], 7.67%; in [15], 37.6%; in assay [16], 0.63%; in assay [17] it was -0.98%; in assay [18], 1.18%. For the same compound, the inhibition in assay [19] turned out to be 0.64%; in assay [20], 0.06%.
`CN(c1ccc(NC(=O)NCCN2CCOCC2)cc1)c1ccnc(Nc2ccc(CS(C)(=O)=O)cc2)n1`: the inhibition in [1] was 93.9%; in [2] it was 29.7%; in [3], 76.9%; in assay [4], 43.8%; in assay [5], 104%; in assay [6] it was 11.9%. Moreover, the inhibition amounted to 34.2% in assay [7]; 0.62% in assay [8]; 3.53% in [9]; 4.19% in assay [10]; 14.7% in assay [11]; 5.04% in assay [12]. For the same compound, the inhibition was determined as 7.12% in [13]; 3.82% in [14]; 7.42% in assay [15]; 7.84% in assay [16]; 18.8% in assay [17]; 6.91% in assay [18]. For the same compound, the inhibition in [19] is 13.6%; in assay [20], -1.2%.
Consider `CC1=C(C(=O)Nc2ccc3[nH]nc(C)c3c2)C(c2ccc(C(F)(F)F)cc2)CC(=O)N1` (stereo not given), for which the inhibition in assay [1] came to 88.3%; in [2], 7.45%; in assay [3], 45.7%; in assay [4] it was 7.71%; in assay [5] it was 78.2%; in [6], 2.01%. Moreover, the inhibition is 4.46% in assay [7]; 0.76% in [8]; 3.74% in [9]; 4.23% in [10]; 1.55% in [11]; 6.17% in assay [12]. Besides, the inhibition in assay [13] is 36.5%; in [14] it was 4.68%; in [15], 4.08%; in assay [16], 5.04%; in assay [17], 7.56%; in assay [18], 5.03%. For the same compound, the results for the inhibition in assay [19] and in assay [20] were 5.46% and -1.47%, respectively.
Consider `CNC(=O)c1sc(-n2cnc3cc(OC)c(OC)cc32)cc1OCc1ccccc1C(F)(F)F`, for which the inhibition turned out to be 4.37% in [1]; 6.28% in assay [2]; 16.6% in assay [3]; 5.07% in [4]; 20.8% in assay [5]; 10.4% in [6]. Moreover, the inhibition worked out at 31.6% in [7]; 3.26% in assay [8]; 7.14% in assay [9]; 8.53% in assay [10]; 12.2% in assay [11]; 3.14% in [12]. Moreover, the inhibition in assay [13] turned out to be 3.6%; in [14], 9.53%; in assay [15], 12.2%; in [16], 2.47%; in [17], 3.85%; in assay [18], 5.34%. Besides, the results for the inhibition in assay [19] and in [20] were 7.16% and -0.27%, respectively.
Take `COc1ccc2ncn(-c3cc(O[C@H](C)c4ccccc4C(F)(F)F)c(C(N)=O)s3)c2c1`: the inhibition in assay [1] is 5.59%; in assay [2] it was 1.15%; in assay [3], 7.77%; in assay [4] it was -1.97%; in assay [5] it was -0.3%; in assay [6], 35.2%. Also, the inhibition is 80.7% in assay [7]; 0.64% in assay [8]; 4.67% in assay [9]; 0.55% in assay [10]; 3.61% in assay [11]; 0.25% in assay [12]. For the same compound, the inhibition in [13] was -0.57%; in assay [14] it was 1.05%; in [15], 4.03%; in assay [16], 1.43%; in assay [17], 22.5%; in [18], 0.2%. Besides, the inhibition is 18.8% in assay [19] and 0.64% in [20].
